From PubChem BioAssay
NLRP3 yeast inh – NALP3 inflammasome inhibitors in reconstituted yeast, primary screen, luminescence, uHTS. inhibition, % at 10 µM. Yeast reconstituted NLRP3/ASC/caspase-1, beta-gal luminescence, 24 h. AID 2825, 2010. hit rate 0.39% among 330,000;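 active = inhibition of 50% or more; inactive = inhibition below 50%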;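 note: plate controls were induced DMSO wells for no effect and uninduced yeast grown without galactose for full effect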
tim10-1 inh – growth inhibitors of tim10-1 mutant yeast, primary screen, luminescence, uHTS | S. cerevisiae tim10-1 ts strain growth, BacTiter-Glo, 24 h | inhibition, % at 20 µM | hit rate 2.2% among 330,000 | AID 463190, 2010;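 active = inhibition of at least 40%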;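 note: mutant grown at 25 °C; 0% = DMSO wells with yeast and 100% = wells holding no yeast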
tim23-1 inh – growth inhibitors of tim23-1 mutant yeast, primary screen, luminescence, uHTS; hit rate 1.3% among 330,000; inhibition, % at 20 µM; S. cerevisiae tim23-1 growth, BacTiter-Glo luminescence, 24 h;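 active = growth inhibition of the mutant yeast at or above 50%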;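 note: temperature-sensitive mutant grown at 25 °C; plate controls were DMSO-treated mutant yeast for no effect and medium wells lacking yeast for full effect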
NALP1 inh – NALP1 inflammasome inhibitors in reconstituted yeast, colorimetric, S. cerevisiae, triplicate retest | inhibition, % at 10 µM | hit rate 0.61% among 280,000 | S. cerevisiae NALP1/ASC/caspase-1 growth, X-gal OD620, 72 h; in the data active = inhibition mostly above about 24%, no sharp cut-off; inactive = mostly below about 32%
TIM10 inh – growth inhibitors of isogenic TIM10 control yeast, primary screen, counter-screen for tim10-1 yeast inhibitor project, luminescence, uHTS; S. cerevisiae TIM10 strain growth, BacTiter-Glo luminescence, 24 h; hit rate 1.4% among 330,000; inhibition, % at 10 µM;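 active = inhibition of 40% or more at the single tested concentration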;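 note: wild-type TIM10 isogenic control strain grown at permissive 25 °C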
tim10 confirm – growth inhibitors of wild-type TIM10 yeast, confirmation, counter-screen for tim10-1 synthetic lethality project, single concentration, luminescence, S. cerevisiae; shares compounds with TIM10 inh; S. cerevisiae tim10 strain growth, BacTiter-Glo luminescence, 24 h; inhibition, % at 10 µM; hit rate 63% among 4,600; AID 463215, 2010;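 active = inhibition of yeast growth at or above a set limit in either of two replicates at 10 µM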;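 note: this counterscreen used the strain with wild-type TIM10; 0% = yeast with DMSO and 100% = medium wells lacking yeast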
The depositor's hits bear a star; · = not tested or not shown. Hits are enriched below; roughly 4.1% of the tested compounds scored in any of these assays.

SMILES	NLRP3 yeast inh	tim10-1 inh	tim23-1 inh	NALP1 inh	TIM10 inh	tim10 confirm
CCC(=O)Nc1c(-c2ccc3ccccc3c2)nc2ccccn12	18	2	2	12	-4	·
COCCN(C(=O)c1cccc(-n2cnnn2)c1)c1c(N)n(CC(C)C)c(=O)[nH]c1=O	23	7	-1	·	3	·
CCC(=O)OCC(=O)c1cc(C)n(-c2ccc(Br)cc2)c1C	8	22	29	1	5	·
Cc1ccc(-c2nnc(Oc3cccc(C)c3)c3ccccc23)cc1	10	34	23	9	19	·
Nc1ccc(C23CC4CC(CC(C4)C2)C3)cc1	24	15	34	12	42*	23
O=c1oc2ccccc2c(Nc2cccc3ccccc23)c1[N+](=O)[O-]	28	31	39	-6	49*	36*
CCc1ccc(N=CC23c4ccccc4C(c4ccccc42)C2C(=O)N(c4ccc(OC)cc4)C(=O)C23)cc1 (stereo unspecified)	33	39	49	-4	64*	48*
COc1ccccc1NS(=O)(=O)c1ccc(-c2cnc(C3CC3)o2)cc1	18	31	26	5	-11	·
Cc1nc2ccc(NC(=O)c3ccc([N+](=O)[O-])cc3[N+](=O)[O-])cc2s1	5	38	40	28	42*	28
COc1ccc2oc(C(=O)NNC(=O)c3ccc(F)cc3)c(C)c2c1	32	-15	-4	·	-4	·
CCOC(=O)c1cccc(NC(=O)c2ccco2)c1	39	29	45	·	46*	26
O=C1Nc2ccc(Br)cc2C12NNc1ccccc1O2 (stereo unspecified)	23	22	-20	-26	45*	69*
Cn1c(O)c(C2=c3ccccc3=NC2=O)sc1=Nc1ccc(Cl)cc1	9	27	11	18	49*	18
CCc1n[nH]c(=S)n1/N=C/c1cc(Br)c(OC)cc1OC	12	32	28	3	53*	-15
C=Cc1ccc2c(c1)N(C)C(=C)S2	25	13	12	-10	16	·
CC(C)(C)c1ccccc1OCC(=O)NCCC(=O)O	4	8	-4	26	5	·
CCOC(=O)N1CCN(C(=O)CN(C2CCCCC2)S(=O)(=O)c2c(C)cc(C)cc2C)CC1	19	24	42	7	41*	28
O=C(CN1C(=O)NC2(CCCC2)C1=O)Nc1cccc(Cl)c1	9	-4	6	2	4	·
CC1O[C@@H](O[C@H](C)CC[C@@H](C)O[C@H]2OC(C)[C@@H](O)C[C@H]2O)C(O)C[C@H]1O (stereo partly specified)	-6	-10	6	·	-6	·
O=C(c1ccc(Cl)cc1)c1cnc(-c2ccccc2)s1	·	·	·	1	·	·
O=C(OCCN1C(=O)c2ccccc2C1=O)C1CCN(S(=O)(=O)c2cccs2)CC1	11	38	44	-5	17	·
CCOC(=O)C1CCN(C(=O)c2ccc3c(c2)NC(=O)/C(=C\c2ccc(C)cc2)S3)CC1	25	21	47	-4	41*	-4
C/C=C/c1ccc(OCC(=O)O)c(OC)c1	-16	14	-2	5	11	·
COc1ccc(C(=O)CCN2CCCCCC2)cc1	11	39	27	-19	12	·
CCN(CC)C(=O)Oc1ccc2c(=O)c(-c3ccc(OC)cc3)c(C)oc2c1	19	36	33	2	45*	30
SMILES	NLRP3 yeast inh	tim10-1 inh	tim23-1 inh	NALP1 inh	TIM10 inh	tim10 confirm
CC1(c2nnc(-c3ccncc3)o2)CC(c2ccc(F)cc2)=NO1 (stereo unspecified)	26	-56	-20	-22	-24	·
COC(=O)CCS(=O)(=O)c1nc(-c2ccccc2)cc(C(F)(F)F)n1	31	20	34	-5	45*	31*
Cc1ccc(NCCC(=O)c2cccc([N+](=O)[O-])c2)c(C)c1	14	37	23	19	-4	·
C=CCNc1nc(C)c(CNc2c(C)cc(C)cc2C)nc1C#N	20	16	23	23	5	·
CN(C)C(=O)c1ccc(NC(=O)c2ccccc2SCC(=O)N2CCCC2)cc1	5	5	10	·	-5	·
O=C1c2ccccc2C(=O)C1c1nccc2ccccc12	15	6	21	-9	49*	47*
CCN(CC)C(=O)c1cccc2c1C(=O)c1ccccc1-2	0	30	17	3	10	·
Cc1cccc(-c2n[nH]c(=S)n2Cc2ccccc2)c1	13	38	23	-3	41*	-40
O=c1cc(O)nc(-c2ccc(Cl)cc2)s1	12	13	12	-7	22	·
CCOC(=O)CSc1nc2ccccc2c(=O)[nH]1	-7	-3	-9	·	-8	·
O=C(O/N=C(\c1ccccc1)c1ccccn1)c1ccc(Cl)c(Cl)c1	2	34	5	37	13	·
S=C(Nc1cccc(Br)c1)c1ccccc1	38	38	45	26	43*	44*
CN(C)/C(=N\S(=O)(=O)c1ccccc1)c1ccc(F)cc1	12	-11	4	23	61*	0
CCN1C(=O)/C(=C/c2ccc(C)s2)NC1=S	-4	36	30	-8	41*	-18
CC(C)(C)NC(=S)NNC(=O)[C@H]1C[C@@H]1c1ccccc1	11	15	4	-1	15	·
CCN(c1cccc(C)c1)S(=O)(=O)c1cc2c3c(c1)CCN3C(=O)CC2	17	-7	3	·	-20	·
O=C(N/N=C/c1sc(=O)n(-c2ccccc2)c1Cl)c1ccccc1	6	31	48	34	42*	22
O=C(CSc1nnc(-c2ccccn2)n1Cc1ccco1)c1ccccc1	9	22	22	8	-1	·
COc1cc2c(C(=O)N3CCOCC3)c(CSc3ccccc3)n(C)c2cc1Br	18	39	47	-8	40*	30*
O=C(c1cc2sccc2n1Cc1ccc(F)cc1)N1CCN(c2nc3ccccc3s2)CC1	-5	32	26	-116	43*	19
CC1(c2nnc(-c3ccncc3)o2)CC(c2ccc(Cl)cc2)=NO1 (stereo unspecified)	16	-18	7	·	-29	·
CCOC(=O)c1sc(NN=C(C(=O)OC)C(=O)OC)c(C(=O)OCC)c1C	11	14	1	21	3	·
O=C(NN1C(=O)c2ccccc2NC1c1ccc([N+](=O)[O-])o1)c1ccc(Br)cc1 (stereo unspecified)	12	38	43	-5	55*	61*
